# In PubChem BioAssay (Tox21):
# Several values for one entry are separate records, joined by “and”; a condition that tells them apart may be missing. Equal entries are not always repeated. Results filed as inconclusive are left out. A call without a number means that no potency is given here. The source holds several records for some structures; these can differ, active in one and inactive in another. Activity calls are given as the source filed them. Unless noted, the call rests on the fitted dose curve.
# What was measured:
# [1] = Nuclear factor erythroid 2-related factor 2/antioxidant responsive element (Nrf2/ARE) small molecule agonists: luciferase reporter gene qHTS assay in human keratinocytes (AID 1919969); further: nearly all actives have a fitted effect of over 35% in size; further: potency means the concentration at half of the fitted maximal effect
# [2] = target: Gonadotropin-releasing hormone receptor (Homo sapiens) (UniProt P30968); assay: Human gonadotropin-releasing hormone receptor (GnRHR) small molecule agonists, calcium flux assay in GnRHR-HEK293 cells (AID 1920063); further: nearly all actives have a fitted effect of over 35% in size
# Summary of the method: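 Stable human GnRHR HEK293 line. 18 h plating, then calcium dye for 1 h at 37 C. Agonist-mode compound addition from DMSO stocks; fluorescence monitored 3 min.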
# [3] = target: KiSS-1 receptor (Homo sapiens) (UniProt Q969F8); assay: Human kisspeptin (KISS1R) small molecule agonists, calcium flux assay in KISS1R-HEK293 cells (AID 1920064; active means well fitted activation curve with a large enough effect in the repeat runs)
# Summary of the method: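 After overnight (18 h) culture at 37 C/5% CO2, human KISS1R-HEK293 cells received calcium dye for 1 h, then test compound; emission at 540 nm (excitation 480 nm) was tracked for 3 min.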
# [4] = G protein-coupled receptor (GPCR) small molecule agonists, calcium flux assay: HEK293 wild type cell line counter screen (AID 1920065)
# Summary of the method: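 Following 18 h incubation at 37 C/5% CO2, plates got calcium dye for 1 h; compounds, ATP or DMSO were then pinned in and fluorescence followed kinetically (480/540 nm).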
# [5] = p53 small molecule agonists, cell-based qHTS assay with human liver microsomes (AID 1963577);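 further: p53 response element beta-lactamase reporter cells with liver microsomes plus NADPH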
# Summary of the method: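 In this qHTS, p53 response-element beta-lactamase cells receive test compound together with a microsome/NADPH activating system (0.5 mg/mL final each) and are incubated 16 h at 37 C before LiveBLAzer fluorescence detection.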
# [6] = p53 small molecule agonists, cell-based qHTS assay with rat liver microsomes (AID 1963578)
# Summary of the method: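 Agonist mode in p53RE-bla reporter cells, with compounds co-incubated 16 h at 37 C alongside 0.5 mg/mL rat liver microsomes and 0.5 mg/mL NADPH (final), followed by a 2 h LiveBLAzer detection step.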
# [7] = p53 small molecule agonists, cell-based qHTS assay with human liver microsomes: qHTS cell viability counter screen (AID 1963579); further: nearly all actives have a fitted effect of over 45% in size
# Summary of the method: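 Metabolically activated exposure: compounds, human liver microsomes and NADPH (0.5 mg/mL final apiece) were added to p53RE-bla cells seeded 5 h earlier, left 16 h at 37 C, and then assessed for viability by CellTiter-Glo luminescence.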
# [8] = p53 small molecule agonists, cell-based qHTS assay with rat liver microsomes: qHTS cell viability counter screen (AID 1963580); further: nearly all actives have a fitted effect of over 45% in size
# Summary of the method: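 Cytotoxicity counter screen: intracellular ATP measured by CellTiter-Glo luminescence in the same wells as the beta-lactamase reporter read, on HCT-116 p53RE-bla cells exposed 16 h at 37 C to compounds with rat liver microsomes and NADPH, each 0.5 mg/mL final.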
# [9] = p53 small molecule agonists, cell-based qHTS assay: qHTS cell viability counter screen (AID 1963581); further: nearly all actives have a fitted effect of over 45% in size
# Summary of the method: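 qHTS counter screen: 16 h compound exposure at 37 C of p53RE-bla HCT-116 cells (4,000 per well, seeded 5 h prior), cell viability by ATP luminescence.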
# [10] = p53 small molecule agonists, cell-based qHTS assay (AID 1963582; active means well fitted activation curve with a large enough effect in the signal ratio in the repeat runs, not every such curve was filed as active; the % refers to the signal ratio; further: potency means the concentration at half of the fitted maximal effect)
# Summary of the method: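 Measured: fluorescence from cleaved LiveBLAzer substrate. System: p53RE-bla cells, 16 h compound treatment at 37 C, 2 h substrate step at room temperature.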
# [11] = target: 5-hydroxytryptamine receptor 2A (Homo sapiens) (UniProt P28223); assay: 5-hydroxytryptamine receptor 2A (HTR2A) small molecule antagonists, cell-based qHTS assay (AID 1963586); further: nearly all actives have a fitted effect of over 45% in size; further: potency means the concentration at half of the fitted maximal effect
# Summary of the method: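 CHO cells stably expressing human HTR2A were plated for 18 h at 37 C, then loaded with calcium dye for 1 h. Compounds were preincubated 5 min at room temperature before DOI (4 nM solution) was added. Kinetic fluorescence was read for 3 min.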
# [12] = target: 5-hydroxytryptamine receptor 2A (Homo sapiens) (UniProt P28223); assay: 5-hydroxytryptamine receptor 2A (HTR2A) small molecule agonists, cell-based qHTS assay (AID 1963587); further: nearly all actives have a fitted effect of over 30% in size; further: potency means the concentration at half of the fitted maximal effect
# Summary of the method: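 CHO cells stably expressing human HTR2A, plated 18 h, loaded with calcium dye 1 h at 37 C. Agonist mode: compounds added and intracellular calcium fluorescence recorded kinetically for 2 min at 1 sec intervals.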
# [13] = target: Muscarinic acetylcholine receptor M1 (Homo sapiens) (UniProt P11229); assay: Cholinergic receptor muscarinic 1 (CHRM1) small molecule antagonists, cell-based qHTS assay (AID 1963588); further: nearly all actives have a fitted effect of over 40% in size
# Summary of the method: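 Compounds were tested at 15 concentrations in three independent runs. Dye-loaded CHRM1-CHO cells were exposed 5 min at room temperature before stimulation by acetylcholine added at 50nM. Intracellular calcium was read kinetically on FDSS for 3 min.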
# [14] = target: Muscarinic acetylcholine receptor M1 (Homo sapiens) (UniProt P11229); assay: Cholinergic receptor muscarinic 1 (CHRM1) small molecule agonists, cell-based qHTS assay (AID 1963589); further: nearly all actives have a fitted effect of over 35% in size
# Summary of the method: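 Kinetic fluorescence (1 s intervals) of calcium-sensitive dye in human M1 CHO cells after compound addition; cells pre-incubated 18 h at 37 C/5% CO2 and dye-loaded 1 h.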
# [15] = cAMP Responsive Elements (CRE) small molecule agonists, cell-based qHTS assay (AID 1963590)
# Summary of the method: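 Test agents in DMSO were incubated 3 h at 37 C/5% CO2 with CRE-bla HEK 293T cells seeded 18 h earlier; LiveBLAzer B/G FRET substrate was added and read after 2 h at room temperature.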
# [16] = cAMP Responsive Elements (CRE) small molecule antagonists, cell-based qHTS assay (AID 1963591; active means well fitted inhibition curve with a large enough effect in the signal ratio in the repeat runs, not every such curve was filed as active; the % refers to the signal ratio)
# Summary of the method: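 Reporter line CRE-bla HEK 293T in dialyzed-FBS DMEM; cells preincubated 18 h, treated 3 h with compound plus NKH477 (0.25 uM final); LiveBLAzer FRET, 2 h RT.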
# [17] = target: D(2) dopamine receptor (Homo sapiens) (UniProt P14416); assay: Dopamine D2 receptor (DRD2) small molecule agonists, cell-based qHTS assay (AID 1963594); further: nearly all actives have a fitted effect of over 35% in size
# Summary of the method: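 HEK293 cells stably expressing human DRD2, pre-treated with PDE inhibitor Ro20-1724 (0.1 mM final) and compound 10 min at room temperature, then stimulated with NKH477 (200nM […]) for 30 min. cAMP read by HTRF (665/620 nm).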
# [18] = target: D(2) dopamine receptor (Homo sapiens) (UniProt P14416); assay: Dopamine D2 receptor (DRD2) small molecule antagonists, cell-based qHTS assay (AID 1963595; active means well fitted inhibition curve with a large enough effect in the signal ratio in the repeat runs, with a control signal flat; the % refers to the signal ratio)
# Summary of the method: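 Human DRD2 antagonist qHTS measuring cAMP by HTRF. The cells are exposed to compound for 10 min, then to NKH477 (200 nM) and quinpirole (12 nM) for 30 min at RT, with Ro20-1724 (0.1 mM) present throughout.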
# [19] = target: Beta-2 adrenergic receptor (Homo sapiens) (UniProt P07550); assay: Adrenergic beta2 receptor (ADRB2) small molecule antagonists, cell-based qHTS assay (AID 1963592); further: series mostly up to about 92 µM; nearly all actives have a fitted effect of over 50% in size
# Summary of the method: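 Assay format: CHO-ADRB2 cells, 18-20hr seeding at 37C/5% CO2, then compound plus 1nM isoproterenol agonist mix for 0.5hr RT. Homogeneous time-resolved fluorescence cAMP detection after 1hr, expressed as 665/615 nm ratio.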
# [20] = target: Beta-2 adrenergic receptor (Homo sapiens) (UniProt P07550); assay: Adrenergic beta2 receptor (ADRB2) small molecule agonists, cell-based qHTS assay (AID 1963593);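 further: CHO cells stably overexpressing human ADRB2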
# Summary of the method: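 CHO cells stably over-expressing ADRB2 were plated overnight at 37C, then dosed with compounds plus a stimulation mix containing 100uM IBMX and 25uM Ro-20-1724 for 0.5hr at room temperature. cAMP was measured by HTRF competition, 1hr.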
# Chain of Beta-2 adrenergic receptor (Homo sapiens) (P07550 whole entry, looked up): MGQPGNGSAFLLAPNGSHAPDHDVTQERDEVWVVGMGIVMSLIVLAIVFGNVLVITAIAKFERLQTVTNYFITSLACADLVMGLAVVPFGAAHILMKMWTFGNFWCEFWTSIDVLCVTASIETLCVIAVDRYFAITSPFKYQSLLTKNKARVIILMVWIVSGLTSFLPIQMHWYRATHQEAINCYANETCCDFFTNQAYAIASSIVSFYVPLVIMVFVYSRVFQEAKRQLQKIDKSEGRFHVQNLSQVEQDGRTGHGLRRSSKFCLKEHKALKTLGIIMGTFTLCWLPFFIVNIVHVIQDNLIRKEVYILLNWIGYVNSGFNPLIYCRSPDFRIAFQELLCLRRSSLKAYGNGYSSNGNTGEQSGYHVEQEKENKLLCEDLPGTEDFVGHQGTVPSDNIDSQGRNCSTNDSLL
# Chain of D(2) dopamine receptor (Homo sapiens) (P14416 whole entry, looked up): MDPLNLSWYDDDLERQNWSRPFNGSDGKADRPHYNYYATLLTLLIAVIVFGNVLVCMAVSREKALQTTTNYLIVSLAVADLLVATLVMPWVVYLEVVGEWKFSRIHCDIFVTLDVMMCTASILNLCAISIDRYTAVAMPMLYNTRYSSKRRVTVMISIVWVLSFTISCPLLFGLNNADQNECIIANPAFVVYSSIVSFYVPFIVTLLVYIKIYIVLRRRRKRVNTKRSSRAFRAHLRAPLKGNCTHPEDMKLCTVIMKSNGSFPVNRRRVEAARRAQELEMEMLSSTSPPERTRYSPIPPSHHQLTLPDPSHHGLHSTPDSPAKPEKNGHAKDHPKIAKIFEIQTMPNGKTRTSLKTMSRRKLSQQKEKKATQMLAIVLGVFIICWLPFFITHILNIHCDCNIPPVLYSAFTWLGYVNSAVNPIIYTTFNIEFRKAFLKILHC
# Chain of 5-hydroxytryptamine receptor 2A (Homo sapiens) (P28223 whole entry, looked up): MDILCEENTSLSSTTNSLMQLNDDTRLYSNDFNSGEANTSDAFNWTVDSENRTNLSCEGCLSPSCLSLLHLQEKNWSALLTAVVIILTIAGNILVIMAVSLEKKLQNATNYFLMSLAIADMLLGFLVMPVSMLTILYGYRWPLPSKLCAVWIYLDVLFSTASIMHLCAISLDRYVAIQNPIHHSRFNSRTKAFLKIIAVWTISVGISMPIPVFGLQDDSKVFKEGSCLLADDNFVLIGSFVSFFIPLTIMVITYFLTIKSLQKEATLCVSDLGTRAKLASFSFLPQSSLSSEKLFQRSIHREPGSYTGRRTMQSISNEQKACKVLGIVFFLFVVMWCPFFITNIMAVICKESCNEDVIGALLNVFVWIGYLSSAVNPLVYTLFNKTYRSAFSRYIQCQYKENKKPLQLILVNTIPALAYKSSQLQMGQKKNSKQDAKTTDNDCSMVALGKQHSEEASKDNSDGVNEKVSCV
# Chain of KiSS-1 receptor (Homo sapiens) (Q969F8 whole entry, looked up): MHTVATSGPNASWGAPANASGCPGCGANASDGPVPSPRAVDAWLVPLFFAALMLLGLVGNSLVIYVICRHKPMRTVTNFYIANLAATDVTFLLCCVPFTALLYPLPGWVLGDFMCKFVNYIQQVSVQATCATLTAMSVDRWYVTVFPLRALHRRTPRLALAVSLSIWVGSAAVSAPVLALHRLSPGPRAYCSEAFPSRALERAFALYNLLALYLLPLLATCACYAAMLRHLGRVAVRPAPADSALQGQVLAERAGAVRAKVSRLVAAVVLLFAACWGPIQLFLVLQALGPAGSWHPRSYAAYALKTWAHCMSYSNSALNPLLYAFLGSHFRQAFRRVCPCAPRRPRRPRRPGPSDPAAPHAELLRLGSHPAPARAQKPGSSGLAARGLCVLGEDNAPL
# Chain of Muscarinic acetylcholine receptor M1 (Homo sapiens) (P11229 whole entry, looked up): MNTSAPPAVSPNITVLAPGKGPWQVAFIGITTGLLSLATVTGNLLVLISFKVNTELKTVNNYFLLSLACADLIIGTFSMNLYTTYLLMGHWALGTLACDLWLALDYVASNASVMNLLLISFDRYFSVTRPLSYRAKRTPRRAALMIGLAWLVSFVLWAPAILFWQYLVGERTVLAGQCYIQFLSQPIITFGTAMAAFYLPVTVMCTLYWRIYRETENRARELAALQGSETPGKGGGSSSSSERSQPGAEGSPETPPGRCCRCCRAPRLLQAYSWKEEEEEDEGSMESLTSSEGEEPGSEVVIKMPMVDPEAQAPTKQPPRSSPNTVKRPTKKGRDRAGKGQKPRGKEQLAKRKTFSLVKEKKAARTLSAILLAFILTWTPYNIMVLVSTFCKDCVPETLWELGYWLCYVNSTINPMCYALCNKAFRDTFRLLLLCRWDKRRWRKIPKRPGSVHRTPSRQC
# Chain of Gonadotropin-releasing hormone receptor (Homo sapiens) (P30968 whole entry, looked up): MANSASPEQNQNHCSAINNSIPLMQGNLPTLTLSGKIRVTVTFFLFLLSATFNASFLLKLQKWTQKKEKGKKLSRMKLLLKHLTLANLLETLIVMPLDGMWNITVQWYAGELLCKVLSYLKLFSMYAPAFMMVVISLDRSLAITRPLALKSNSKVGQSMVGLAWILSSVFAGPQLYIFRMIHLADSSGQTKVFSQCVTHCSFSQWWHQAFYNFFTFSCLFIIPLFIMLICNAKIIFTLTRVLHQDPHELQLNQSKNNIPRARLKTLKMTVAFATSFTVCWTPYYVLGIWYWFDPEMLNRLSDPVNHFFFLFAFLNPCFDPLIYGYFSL
Structure (SMILES),Potency [1],Potency [2],Potency [3],Potency [4],Potency [5],Potency [6],Potency [7],Potency [8],Potency [9],Potency [10],Potency [11],Potency [12],Potency [13],Potency [14],Potency [15],Potency [16],Potency [17],Potency [18],Potency [19],Potency [20]
CCCCCC(N)=O,inactive,inactive,inactive,inactive,inactive,inactive,inactive,inactive,inactive,inactive,inactive,inactive,inactive,inactive,inactive,inactive,inactive,inactive,–,–
Cc1cc(Cc2ccc(N)c(C)c2)ccc1N,inactive,inactive,inactive,inactive,inactive,inactive,inactive,inactive,inactive,inactive,inactive,–,inactive,inactive,inactive,inactive,–,inactive,inactive,inactive
Nc1ncnc2nc[nH]c12,inactive,inactive,inactive,inactive,inactive,inactive,–,inactive,inactive,inactive,inactive,inactive,inactive,inactive,inactive,inactive,inactive,inactive,inactive,inactive
C=CCOC(=O)c1ccccc1C(=O)OCC=C,inactive,inactive,inactive,inactive,inactive,inactive,inactive,inactive,inactive,inactive,inactive,inactive,–,–,inactive,inactive,inactive,inactive,inactive,inactive
CCCCCCO,inactive,inactive,inactive,inactive,inactive,inactive,inactive,inactive,inactive,inactive,inactive,inactive,inactive,inactive,inactive,inactive,–,inactive,–,inactive
C#C[C@]1(O)CC[C@H]2[C@@H]3CCc4cc(O)ccc4[C@H]3CC[C@@]21C,inactive,inactive,inactive,inactive,inactive,inactive,inactive,inactive,inactive,16.1 µM (active),–,–,–,–,–,–,inactive,inactive,inactive,inactive
Nc1ccc(Nc2ccccc2)cc1,53.9 µM (active) and inactive and 30.6 µM (active),inactive,inactive,inactive,inactive,inactive,inactive,–,inactive,–,inactive and 3.75 µM (active),7.68 µM (active) and 24.6 µM (active) and 3.89 µM (active),inactive,inactive,inactive,inactive,–,–,–,–
CCCCCCC(=O)O,inactive,inactive,inactive,inactive,inactive,inactive,inactive,inactive,inactive,inactive,inactive,inactive,–,inactive,inactive,inactive,inactive,inactive,inactive,inactive
